# In PubChem BioAssay AID651899 (Broad Institute, 2012):
# Measured potencies and affinities stand elsewhere. Values without a mark were called inactive. No rule for the calls is given here.
# Experiment: cytotoxicity in HEK293 cells, dose response, cytotoxicity control, cell-based, plate reader, cherry-pick (AID 651899);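 also: cells exposed to compound for 48 hours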
# Details: series mostly up to 26 µM; activity change, negative = cytotoxicity: at the top concentration
row,Compound,"activity change, negative = cytotoxicity"
1,CC1CN(C(=O)Nc2ccc3snnc3c2)c2ccccc21 (stereo unspecified),-12.4%
2,CCOC(=O)c1c(N)sc(C(N)=O)c1C,28.2%
3,O=C(Nc1ncc2c(n1)CC(c1ccco1)CC2=O)c1ccccc1 (stereo unspecified),-12.7%
4,Cc1ccc(NCc2nnc(SCC(=O)N3CCc4ccccc43)n2C)cc1,-21.8%
5,O=C(c1ccncc1)N1CC[C@@H]2[C@@H](CO)Nc3ccc(Br)cc3[C@@H]21,14.1%
6,CCOc1ccc(C(=O)Nc2cc3c(cc2N2CCCC2)n(CC)c(=O)n3CC)cc1OCC,-27.8%
7,COc1ccc(F)cc1C(=O)C1CCCN(C(=O)c2ccc(C(C)=O)s2)C1 (stereo unspecified),16.8%
8,CCOC(=O)C1(CCc2ccccc2)CCN(C(=O)CN2CCOC2=O)CC1,9.01%
9,CN(Cc1ccccc1)C(=O)CCS(=O)(=O)c1ccc2c(c1)NC(=O)CS2,37.7% [at 12 µM]
10,O=C(CSc1nc2c(c(=O)n1-c1ccc(Cl)cc1)SCC2)N1CCOCC1,-6.89%
11,O=C(CSc1nnc(-c2ccncc2)n1-c1ccc(Cl)cc1)NCc1cccs1,-11.3%
12,CN1c2ccc(-c3cccc(F)c3)cc2[C@@H]2[C@@H](CCN2C(=O)c2ccncc2)[C@H]1CO,16.7% [at 23.5 µM]
13,Cc1cccc(-c2nnc(SCC#N)n2-c2ccccc2)c1,-15.9%
14,CC(=O)O[C@]1(C(C)=O)CC[C@H]2[C@@H]3C=C(C)C4=CC(=O)CC[C@]4(C)[C@H]3CC[C@@]21C,-26.5%
15,CC(Oc1ccc2c(-c3ccccc3)cc(=O)oc2c1)C(=O)NCc1ccccn1 (stereo unspecified),-28.5%
16,O=C(c1cccc(F)c1)N1CC[C@@H]2[C@H]1c1cc(-c3cccc(F)c3)ccc1N[C@@H]2CO,15.6% [at 23.5 µM]
17,Cc1cc(C)n2nc(C(=O)Nc3cccnc3)nc2n1,-21.4%
18,CCc1c(C)nc2ncnn2c1Nc1ccc(C#N)c(Cl)c1,-0.614%

row,Compound,"activity change, negative = cytotoxicity"
1,Cc1ccc(Cc2c(C)nc3nc(SCC(=O)NCc4ccco4)nn3c2C)cc1,-23.5%
2,O=C(O)CCS(=O)(=O)c1nc(-c2cccs2)cc(C(F)(F)F)n1,-3.98%
3,CCNC(=O)[C@H]1[C@H](CO)[C@H]2Cn3c(ccc(-c4ccccc4)c3=O)[C@H]2N1C(=O)Cc1cccnc1,18.2%
4,COc1ccc(C(=O)Nc2cccnc2)cc1OC,-16.8%
5,O=C(C1CCOCC1)N1CC[C@@H]2[C@H]1c1cc(Br)ccc1N[C@@H]2CO,18.5%
6,CCOC(=O)C1CCN(C(=O)Nc2ccc3snnc3c2)CC1,29.1%
7,O=C(N[C@@H]1CC[C@H](CCn2cc(-c3cccnc3)nn2)O[C@@H]1CO)c1ccccc1F,7.06%
8,Cc1cccc(-c2ccc3c(c2)C2CC3CCN2)c1 (stereo unspecified),-24.5%
9,O=C(Nc1cccnc1)C1CCN(S(=O)(=O)c2ccc(Cl)cc2)CC1,-11.1%
10,Cc1cc(C(=O)CSc2nncs2)c(C)n1-c1ccc2c(c1)OCO2,-23.3%
11,COc1ccc(Cc2c(-c3ccc(OC)c(OC)c3)nc3c(C)cc(Br)cn23)c(C)c1,18.9%
12,CC(=O)CSc1nnc(CSc2ncccn2)n1C1CCCCC1,10.1%
13,Cn1ncc2cc3c(Nc4ccc(Cl)cc4)cccc3nc21,-13.1%
14,CN1c2ccc(-c3cccc(F)c3)cc2[C@H]2[C@H](CCN2C(=O)c2ccncc2)[C@H]1CO,5.32%
15,C=CCn1c(SCc2c(C(=O)OC)sc(N)c2C(=O)OC)nnc1-c1ccc(Br)cc1,-6.79%
16,O=C(Cc1ccccc1)N1CC[C@@H]2[C@H]1c1cc(Br)ccc1N[C@@H]2CO,0.854%
17,COCCNC(=O)C[C@@H]1CC[C@@H]2[C@@H](COc3ccc(NC(=O)Nc4cccc(F)c4)cc3C(=O)N2C)O1,19.7% [at 23.5 µM]
18,CCC(=O)N1CC[C@@H]2[C@H]1c1cc(-c3cccc(F)c3)ccc1N(C)[C@H]2CO,29.8%
